Reference: PubChem BioAssay AID624255 (Broad Institute, 2012)
About 4,600 (6%) of roughly 77,000 compounds were called active. Roughly 1% stayed inconclusive and do not appear here.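 Rule for the calls: active = mean inhibition above about 93%, with at least 55% of replicates each passing it (limit read from the data, passing the limit was not always enough); inconclusive = only one of those two conditions holds; inactive = neither condition holds.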 Many of the other results were omitted from the sample, so actives are more common in it than they were.

Experiment: T. cruzi intracellular proliferation inhibitors, primary screen, cell-based, beta-gal Tulahuen parasites, NIH3T3 host, luminescence (AID 624255)
Conditions: T. cruzi beta-gal in NIH3T3, GalScreen luminescence, 90 h; at 8.34 µM; hits give high values

inhibition, active:
C[C@@H]1CCCCO[C@H](CN(C)Cc2ccc(C(F)(F)F)cc2)[C@H](C)CN([C@H](C)CO)C(=O)c2cc(NC(=O)Nc3ccc(F)cc3)ccc2O1 103%
Cc1cccc(-c2ccc([C@H]3[C@@H](CO)N4CCCCN(Cc5cncnc5)C[C@H]34)cc2)c1 104%
C[C@H](CO)N1C[C@H](C)[C@@H](CN(C)S(=O)(=O)c2ccccc2F)Oc2ncc(C#Cc3ccccc3F)cc2C1=O 112%
COc1ccc(CN(C)C[C@H]2Oc3ccc(NS(=O)(=O)c4ccc(Cl)cc4)cc3CC(=O)N([C@@H](C)CO)C[C@H]2C)cc1 96.7%
COc1ccc(NC(=O)N(C)C[C@@H]2Oc3c(NC(=O)NC4CCCCC4)cccc3C(=O)N([C@@H](C)CO)C[C@@H]2C)cc1 99.3%
C[C@@H]1CN([C@@H](C)CO)C(=O)c2cc(NC(=O)Nc3ccc4c(c3)OCO4)ccc2O[C@@H](C)CCCCO[C@H]1CN(C)C(=O)Nc1ccc(C(F)(F)F)cc1 105%
C[C@@H]1CCCCO[C@H](CN(C)C(=O)CCC(F)(F)F)[C@H](C)CN([C@H](C)CO)C(=O)c2cc(NS(C)(=O)=O)ccc2O1 107%
CCS(=O)(=O)N1CCCCN2[C@@H](CO)[C@@H](c3ccc(-c4ccccc4)cc3)[C@@H]2C1 93.7%
C[C@H]1CN([C@@H](C)CO)S(=O)(=O)c2ccc(C3=CCCCC3)cc2O[C@@H]1CN(C)Cc1ccccc1 117%
O=C(Nc1cc(F)ccc1F)N1CCCCN2[C@H](CO)[C@@H](c3ccc(-c4cncnc4)cc3)[C@H]2C1 106%
C[C@H](CO)N1C[C@H](C)[C@@H](CN(C)S(=O)(=O)c2cccc(F)c2)OCc2ccccc2-c2c(n(C)c3ccccc23)C1=O 98%
COc1cccc(C#Cc2ccc([C@@H]3[C@H](C#N)N[C@H]3CO)cc2)c1 101%

inhibition, inactive:
CN1C(=O)c2cc(NC(=O)c3cnccn3)ccc2OC[C@@H]2O[C@H](CC(=O)O)CC[C@@H]21 8.56%
COc1ccc(NC(=O)N(C)C[C@@H]2OCCCC[C@H](C)Oc3ccc(NS(=O)(=O)c4c(C)noc4C)cc3C(=O)N([C@@H](C)CO)C[C@@H]2C)cc1 52.5%
O=C(NC[C@@H]1[C@@H](c2ccccc2)[C@H](CO)N1C(=O)C1CCC1)NC1CCCC1 -28.8%
CO[C@H](C(=O)N(C)C[C@@H]1OCc2ccccc2-c2c(n(C)c3ccccc23)C(=O)N([C@@H](C)CO)C[C@H]1C)c1ccccc1 -13.2%
Cc1ccc(S(=O)(=O)N(C)C[C@H]2OCCCC[C@H](C)Oc3ccc(NS(=O)(=O)c4c(C)noc4C)cc3C(=O)N([C@H](C)CO)C[C@@H]2C)cc1 -43.8%
O=C(C[C@H]1CC[C@@H]2[C@H](COC[C@@H](O)CN2C(=O)Nc2ccc(C(F)(F)F)cc2)O1)NCCc1ccncc1 57%
O=C(C[C@@H]1CC[C@@H](NC(=O)CC2CC2)[C@H](CO)O1)NCc1ccc(-c2ccccc2)cc1 36.4%
C[C@H](CO)N1C[C@H](C)[C@@H](CN(C)Cc2ccccc2)Oc2ccc(NC(=O)Nc3ccc4c(c3)OCO4)cc2C1=O 8.73%
O=C(C[C@@H]1CC[C@@H](NS(=O)(=O)c2ccccc2)[C@H](CO)O1)NCc1ccc(Cl)c(Cl)c1 -48.5%
COc1ccccc1-c1ccc([C@@H]2[C@@H](CO)N3CCCCN(S(=O)(=O)c4cn(C)cn4)C[C@H]23)cc1 42.2%
C[C@@H]1CCCCO[C@H](CN(C)S(C)(=O)=O)[C@@H](C)CN([C@@H](C)CO)C(=O)c2cc(NC(=O)CCC(F)(F)F)ccc2O1 31.3%
C[C@H](CO)N1C[C@H](C)[C@H](CN(C)C)Oc2cc(C#CC3CC3)ccc2S1(=O)=O -175%
C[C@H]1CN([C@@H](C)CO)C(=O)c2cc(C3=CCCC3)cnc2O[C@@H]1CN(C)C(=O)c1ccccc1 -4.66%
CCNC(=O)[C@@H]1[C@@H](CO)[C@@H]2Cn3c(ccc(-c4ccncc4)c3=O)[C@@H]2N1Cc1cc(F)ccc1F 80.1%
C/C=C/c1ccc([C@H]2[C@@H](CO)N3CCCCN(C(=O)c4ccc(F)cc4)C[C@@H]23)cc1 90.9%
COc1ccc(NC(=O)Nc2ccc3c(c2)C(=O)N([C@@H](C)CO)C[C@@H](C)[C@H](CN(C)C(=O)NC(C)C)OCCCC[C@H](C)O3)cc1 19.2%
CO[C@H]1CN(C)C(=O)c2ccc(NC(=O)C3CC3)cc2OC[C@H](C)N(CCc2ccccc2)C[C@H]1C 36.1%
CCCNC(=O)C[C@H]1CC[C@H]2[C@@H](COC[C@H](O)CN2C(=O)Nc2c(C)noc2C)O1 -19.4%
O=C(C[C@H]1CC[C@H]2[C@@H](COC[C@@H](O)CN2S(=O)(=O)c2cccc(Cl)c2)O1)NC1CCCC1 -59.2%
C[C@@H]1CN([C@H](C)CO)S(=O)(=O)c2ccc(-c3ccccc3)cc2O[C@H]1CN(C)C(=O)C1CCC1 55%
CCC(=O)N1C[C@H](C)[C@H](OC)CN(C)C(=O)c2ccc(NC(=O)Nc3ccccc3)cc2OC[C@H]1C -75.2%
O=C(C[C@H]1C[C@H]2c3cc(NC(=O)Cc4ccncc4)ccc3O[C@H]2[C@@H](CO)O1)NCc1cccc(F)c1 -15.1%
CC(=O)N1[C@@H](CO)[C@@H]2c3ccccc3N(S(=O)(=O)c3ccccc3)C[C@@H]21 17.9%
COc1ccc(S(=O)(=O)Nc2ccc3c(c2)CC(=O)N([C@@H](C)CO)C[C@@H](C)[C@H](CN(C)S(=O)(=O)c2ccccc2)O3)cc1 0.553%
COc1ccccc1C#Cc1cnc2c(c1)C(=O)N([C@@H](C)CO)C[C@H](C)[C@@H](CN(C)C(=O)CC1CC1)O2 92.8%
CC(C)NC(=O)Nc1ccc2c(c1)C(=O)N([C@@H](C)CO)C[C@@H](C)[C@@H](CN(C)C(=O)Nc1ccc(C(F)(F)F)cc1)OCCCC[C@H](C)O2 45.6%
C[C@@H]1CCCCO[C@H](CN(C)S(=O)(=O)c2ccc(Cl)cc2)[C@@H](C)CN([C@H](C)CO)C(=O)c2cc(NC(=O)Nc3ccc4c(c3)OCO4)ccc2O1 82.9%
O=C(Nc1ccccc1)N[C@H]1CC[C@H](CCNC(=O)c2ccccc2F)O[C@H]1CO 22.8%
C[C@@H]1CCCCO[C@H](CN(C)CC2CCCCC2)[C@H](C)CN([C@H](C)CO)C(=O)c2cc(NC(=O)Nc3ccc(F)cc3)ccc2O1 71.7%
COc1ccc(S(=O)(=O)N2CCCCN3[C@@H](CO)[C@@H](c4ccc(C#CCC(C)C)cc4)[C@@H]3C2)cc1 34.4%
O=C(CN1CCOCC1)N1CCCCN2[C@H](CO)[C@H](c3ccc(Br)cc3)[C@H]2C1 36%
CO[C@@H]1CN(C)C(=O)c2ccc(NC(=O)Nc3c(C)noc3C)cc2OC[C@H](C)N(CC2CC2)C[C@H]1C 91.1%
O=C(NCC1CC1)[C@H]1[C@H](CO)[C@H]2Cn3c(ccc(/C=C/c4ccccc4)c3=O)[C@@H]1N2C(=O)C1CCC1 -126%
COc1ccc(NC(=O)Nc2ccc3c(c2)C(=O)N([C@H](C)CO)C[C@@H](C)[C@H](CN(C)C(=O)Nc2ccc(C(F)(F)F)cc2)OCCCC[C@@H](C)O3)cc1 121%
C[C@@H]1CN([C@@H](C)CO)S(=O)(=O)c2ccc(C#CCN(C)C)cc2O[C@@H]1CN(C)C(=O)CC1CC1 27.9%
C[C@@H]1CCCCO[C@@H](CN(C)CC2CCCCC2)[C@H](C)CN([C@H](C)CO)C(=O)c2cc(NC(=O)C3CCCCC3)ccc2O1 51.3%
C[C@H](CO)N1C[C@H](C)[C@@H](CN(C)C(=O)Nc2ccc3c(c2)OCO3)OCCCC[C@H](C)Oc2ccc(NC(=O)Nc3ccc4c(c3)OCO4)cc2C1=O 66.3%
CO[C@H]1CN(C)C(=O)c2cc(NC(=O)Nc3cccc(F)c3)ccc2OC[C@H](C)N(C(C)=O)C[C@H]1C 26.3%
O=C(C[C@H]1CC[C@@H]2[C@H](COC[C@H](O)CN2S(=O)(=O)c2ccc(F)cc2)O1)NCCN1CCCCC1 7.58%
COCC(=O)N1C[C@H](C)[C@@H](OC)CN(C)C(=O)c2cc(NC(=O)c3ccc(OC)cc3)ccc2OC[C@H]1C 5.7%
CCCNC(=O)[C@@H]1[C@@H](CO)[C@@H]2Cn3c(cccc3=O)[C@H]1N2C(=O)Nc1cc(F)ccc1F 81.1%
CCNC[C@@H]1[C@@H](c2ccccc2)[C@@H](CO)N1C(=O)Cc1ccccn1 31.9%
COCC#Cc1cnc2c(c1)C(=O)N([C@@H](C)CO)C[C@@H](C)[C@@H](CN(C)C(=O)c1cccnc1)O2 71.4%
C[C@H](CO)N1C[C@H](C)[C@@H](CN(C)Cc2cccnc2)Oc2ncc(/C=C/c3ccccc3)cc2C1=O 12.8%
CO[C@@H]1CN(C)C(=O)c2cc(NC(=O)C3CCC3)ccc2OC[C@H](C)N(Cc2nccs2)C[C@H]1C -2.54%
N#C[C@@H]1[C@@H](c2ccc(-c3ccccc3F)cc2)[C@@H](CO)N1C(=O)C1CC1 71.7%
Cc1noc(C)c1NC(=O)N(C)C[C@H]1OCCCC[C@H](C)Oc2ccc(NC(=O)Nc3ccc4c(c3)OCO4)cc2C(=O)N([C@H](C)CO)C[C@@H]1C 17.1%
COc1ccc(-c2ccc3c(c2)O[C@@H](CN(C)CC2CCOCC2)[C@@H](C)CN([C@@H](C)CO)S3(=O)=O)cc1 40.6%
C[C@@H]1CN([C@@H](C)CO)C(=O)c2cc(C#CC3CC3)cnc2O[C@@H]1CN(C)C(=O)Cc1ccccn1 51.4%
O=C(C[C@H]1CC[C@H]2[C@@H](COC[C@H](O)CN2CCC(F)(F)F)O1)N1CCC(Cc2ccccc2)CC1 65.1%
CCCN1[C@H](C(=O)NC2Cc3ccccc3C2)[C@@H](CO)[C@@H]2Cn3c(cccc3=O)[C@@H]21 -19.6%
CN(C)C(=O)C[C@@H]1CC[C@H](NC(=O)NC2CCCC2)[C@H](CO)O1 -49.3%
COc1cccc(-c2ccc3c(c2)[C@@H]2[C@@H](CCN2S(=O)(=O)C2=NC(C)C=N2)[C@@H](CO)N3C)c1 (some centres undefined) 6.92%
